Reference: PubChem BioAssay (EPA / NIEHS)
Records with an inconclusive call do not appear. The source made the active and inactive calls. The calls were made as follows, unless noted: active = hit-call score of the fitted dose curve at least 0.9, where 1 is the maximum; inactive = score below 0.9.

How the values were obtained:
[1] = target: human RAR-related Orphan Receptor gamma (RORg), RORC (gene 6097) (UniProt P51449); assay: ATG_RORg_TRANS: Attagene TRANS-FACTORIAL HepG2 Assay for human RAR-related Orphan Receptor gamma (RORg) (AID 2283011; active = hit-call score of the fitted dose curve at least 0.9, where 1 is the maximum)
Method in brief: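 First, HepG2 liver cells were transfected with GAL4-UAS-driven reporter constructs and the RORg-Gal4 fusion. Next, they were treated with chemical for 24 h. Finally, reporter mRNA was quantified by RT-PCR and capillary electrophoresis, with upward activity fitted against DMSO.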

[2] = target: human Retinoid X Receptor beta (RXRb), RXRB (gene 6257) (UniProt P28702); assay: ATG_RXRb_TRANS: Attagene TRANS-FACTORIAL HepG2 Assay for human Retinoid X Receptor beta (RXRb) (AID 2283013; active = hit-call score of the fitted dose curve at least 0.9, where 1 is the maximum)
Method in brief: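 HepG2 cells transiently transfected with multiplexed reporter units driven by GAL4-UAS and exogenous chimeric NR-Gal4 proteins; treated 24 h. Reporter mRNA measured by RT-PCR, 6-FAM labelling and capillary electrophoresis; gain-of-signal fitted versus DMSO baseline.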

[3] = read-out: E-selectin (Homo sapiens) (UniProt P16581); assay: BSK_3C_Eselectin: BioMAP Diversity Plus: 3C Assay for Eselectin Biomarker Activity (AID 2283015); details: primary human endothelial cells (HUVEC); actives raise or lower the signal
Method in brief: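 ELISA read-out of E-selectin on endothelial monolayers after 24 h chemical treatment. Human umbilical vein primary cells served as the system, with DMSO defining baseline activity for bidirectional fitting.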

[4] = read-out: Interleukin-1 alpha (IL1a), IL1A (gene 3552); assay: BSK_BE3C_IL1a: BioMAP Diversity Plus: BE3C Assay for Interleukin-1 alpha (IL1a) Biomarker Activity (AID 2283016); details: primary human bronchial epithelial cells; actives raise or lower the signal
Method in brief: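 Human primary bronchial epithelial cells (BE3C system) were dosed with compound and IL-1a measured by ELISA 24 h later. Activity was fitted bidirectionally against DMSO baseline; cytotoxicity was tracked in parallel cultures by SRB total-protein staining.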

[5] = read-out: Monocyte Chemoattractant Protein-1 (MCP1), CCL2 (gene 6347); assay: BSK_3C_MCP1: BioMAP Diversity Plus: 3C Assay for Monocyte Chemoattractant Protein-1 (MCP1) Biomarker Activity (AID 2283017); details: primary human endothelial cells (HUVEC); actives raise or lower the signal
Method in brief: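 ELISA read-out of MCP-1 from human umbilical vein endothelial cell cultures harvested 24 h post-dosing. Gain or loss of signal was fitted relative to DMSO.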

[6] = read-out: Monocyte Chemoattractant Protein-1 (MCP1), CCL2 (gene 6347); assay: BSK_4H_MCP1: BioMAP Diversity Plus: 4H Assay for Monocyte Chemoattractant Protein-1 (MCP1) Biomarker Activity (AID 2283018); details: primary human endothelial cells (HUVEC); actives raise or lower the signal
Method in brief: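 Human umbilical vein endothelial cells (4H system) dosed with chemical; MCP-1 measured by ELISA 24 h after dosing. Bidirectional curve fitting against DMSO negative control as baseline; parallel SRB total-protein staining tracks overt cytotoxicity.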

[7] = read-out: Human Leukocyte Antigen - DR isotype (HLADR), HLA-DRA (gene 3122); assay: BSK_3C_HLADR: BioMAP Diversity Plus: 3C Assay for Human Leukocyte Antigen - DR isotype (HLADR) Biomarker Activity (AID 2283019); details: primary human endothelial cells (HUVEC); actives raise or lower the signal
Method in brief: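 ELISA readout of surface HLA-DR on human umbilical vein endothelium, taken 24 h after chemical treatment. Gain- and loss-of-signal were both fitted relative to DMSO.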

[8] = read-out: Interleukin-8 (IL8), CXCL8 (gene 3576); assay: BSK_3C_IL8: BioMAP Diversity Plus: 3C Assay for Interleukin-8 (IL8) Biomarker Activity (AID 2283020); details: primary human endothelial cells (HUVEC); actives raise or lower the signal
Method in brief: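 Primary human umbilical vein endothelial cells (3C system) were exposed to test chemical for 24 h, then IL-8 was quantified by ELISA. Responses were fitted bidirectionally against DMSO vehicle as baseline.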

[9] = read-out: Monokine induced gamma interferon (MIG), CXCL9 (gene 4283); assay: BSK_3C_MIG: BioMAP Diversity Plus: 3C Assay for Monokine induced gamma interferon (MIG) Biomarker Activity (AID 2283021); details: primary human endothelial cells (HUVEC); actives raise or lower the signal
Method in brief: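 Primary human umbilical vein endothelial cells in the 3C system were exposed to chemical for 24 h, after which MIG was quantified by ELISA. Activity was fitted bidirectionally against DMSO as negative control and baseline.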

[10] = target: human Vitamin D Receptor (VDR), VDR (gene 7421) (UniProt P11473); assay: ATG_VDR_TRANS: Attagene TRANS-FACTORIAL HepG2 Assay for human Vitamin D Receptor (VDR) (AID 2283022; active = hit-call score of the fitted dose curve at least 0.9, where 1 is the maximum)
Method in brief: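 Steps: transfect HepG2 with GAL4-UAS-driven reporter constructs; dose compounds 24 h; isolate RNA, reverse-transcribe, PCR-amplify with 6-FAM-labelled primer extension and HpaI digestion; quantify fragments by capillary electrophoresis relative to DMSO.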

[11] = BSK_3C_SRB: Viability Assessment in the BioMAP Diversity Plus: 3C Assay (AID 2283023); details: primary human endothelial cells (HUVEC);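 also: fitted both ways against DMSO so a hit may be signal rise or drop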
Method in brief: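 Absorbance at 560 nm of sulforhodamine B-stained (0.1%) total protein served as a cytotoxicity readout in human umbilical vein endothelial cells, 24 h after chemical treatment. Signal was fitted bidirectionally relative to DMSO.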

[12] = read-out: Matrix Metallopeptidase 1 (MMP1), MMP1 (gene 4312); assay: BSK_BE3C_MMP1: BioMAP Diversity Plus: BE3C Assay for Matrix Metallopeptidase 1 (MMP1) Biomarker Activity (AID 2283024); details: primary human bronchial epithelial cells; actives raise or lower the signal
Method in brief: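 Primary human bronchial epithelial cells were dosed with test chemicals, and MMP1 levels were measured by ELISA 24 h later. Data were fitted bidirectionally against DMSO as the negative control and activity baseline.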

[13] = BSK_3C_Vis: BioMAP Diversity Plus: 3C Assay for Morphology Visualization (AID 2283025); details: primary human endothelial cells (HUVEC);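 also: fitted both ways so gain or loss versus DMSO counts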
Method in brief: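 Human umbilical vein endothelial cells in the 3C system were imaged by light microscopy 24 h after chemical dosing to record cell morphology. Activity was fitted bidirectionally against DMSO as negative control and baseline; the endpoint serves as a background control.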

[14] = read-out: Pselectin, SELP (gene 6403); assay: BSK_4H_Pselectin: BioMAP Diversity Plus: 4H Assay for Pselectin Biomarker Activity (AID 2283026); details: primary human endothelial cells (HUVEC); actives raise or lower the signal
Method in brief: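 Primary human umbilical vein endothelial cells were exposed to test chemical for 24 h, then cell-surface P-selectin was quantified by ELISA. Activity was fitted bidirectionally against DMSO as negative control and baseline.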

[15] = BSK_4H_SRB: Viability Assessment in the BioMAP Diversity Plus: 4H Assay (AID 2283027); details: primary human endothelial cells (HUVEC);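 also: cells exposed to compound for 24 h before staining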;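 as to AC50: curves fitted both ways versus DMSO so AC50 may be loss or gain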
Method in brief: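 Human umbilical vein endothelial cells, 24 h after chemical dosing; total protein measured by 0.1% sulforhodamine B staining after 10% TCA fixation, read at 560 nm. Bidirectional fitting against DMSO.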

[16] = BSK_BE3C_SRB: Viability Assessment in the BioMAP Diversity Plus: BE3C Assay (AID 2283028); details: primary human bronchial epithelial cells
Method in brief: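 Cells (human bronchial epithelial, primary) are treated with chemicals, and after 24 h the parallel cultures are fixed in 10% TCA. These are then stained with 0.1% SRB and read at 560 nm. Gain or loss of signal is fitted relative to DMSO.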

[17] = read-out: Thrombomodulin, THBD (gene 7056); assay: BSK_3C_Thrombomodulin: BioMAP Diversity Plus: 3C Assay for Thrombomodulin Biomarker Activity (AID 2283029); details: primary human endothelial cells (HUVEC); actives raise or lower the signal
Method in brief: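 Primary human umbilical vein endothelial cells (3C system) were exposed to chemical for 24 h, then thrombomodulin levels were measured by ELISA. Activity was fitted bidirectionally against the DMSO negative control as baseline.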

[18] = read-out: Urokinase-type plasminogen activator receptor (uPAR), PLAUR (gene 5329); assay: BSK_4H_uPAR: BioMAP Diversity Plus: 4H Assay for Urokinase-type plasminogen activator receptor (uPAR) Biomarker Activity (AID 2283030); details: primary human endothelial cells (HUVEC); actives raise or lower the signal
Method in brief: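 Cell-surface uPAR ELISA signal, measured 24 h after dosing human umbilical vein endothelial cells, was analyzed with bidirectional fitting relative to DMSO. Parallel SRB staining of total protein tracked overt cytotoxicity.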

[19] = target: Retinoic acid receptor RXR-alpha (Homo sapiens) (UniProt P19793); assay: ATG_RXRa_TRANS: Attagene TRANS-FACTORIAL HepG2 Assay for human Retinoid X Receptor alpha (RXRa) (AID 2283012; active = hit-call score of the fitted dose curve at least 0.9, where 1 is the maximum)
Method in brief: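 HepG2 cells transiently transfected with multiplexed GAL4-UAS reporter units and chimeric NR-GAL4 fusions, dosed 24 h. Reporter mRNA measured by RT-PCR, FAM labelling, HpaI digestion and capillary electrophoresis; gain-of-signal fitted relative to DMSO baseline.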

[20] = target: human Thyroid Receptor alpha (THRa1), THRA (gene 7067) (UniProt P10827); assay: ATG_THRa1_TRANS: Attagene TRANS-FACTORIAL HepG2 Assay for human Thyroid Receptor alpha (THRa1) (AID 2283014; active = hit-call score of the fitted dose curve at least 0.9, where 1 is the maximum)
Method in brief: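 Reporter transcript induction, read by capillary electrophoresis of 6-FAM-labelled RT-PCR products, reflects activity of a transfected THRa1-Gal4 fusion in HepG2 liver cells. Cells were dosed for 24 h; activity was fitted in the positive direction against DMSO.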

Measured: AC50

Chain of E-selectin (Homo sapiens) (P16581 whole entry, looked up): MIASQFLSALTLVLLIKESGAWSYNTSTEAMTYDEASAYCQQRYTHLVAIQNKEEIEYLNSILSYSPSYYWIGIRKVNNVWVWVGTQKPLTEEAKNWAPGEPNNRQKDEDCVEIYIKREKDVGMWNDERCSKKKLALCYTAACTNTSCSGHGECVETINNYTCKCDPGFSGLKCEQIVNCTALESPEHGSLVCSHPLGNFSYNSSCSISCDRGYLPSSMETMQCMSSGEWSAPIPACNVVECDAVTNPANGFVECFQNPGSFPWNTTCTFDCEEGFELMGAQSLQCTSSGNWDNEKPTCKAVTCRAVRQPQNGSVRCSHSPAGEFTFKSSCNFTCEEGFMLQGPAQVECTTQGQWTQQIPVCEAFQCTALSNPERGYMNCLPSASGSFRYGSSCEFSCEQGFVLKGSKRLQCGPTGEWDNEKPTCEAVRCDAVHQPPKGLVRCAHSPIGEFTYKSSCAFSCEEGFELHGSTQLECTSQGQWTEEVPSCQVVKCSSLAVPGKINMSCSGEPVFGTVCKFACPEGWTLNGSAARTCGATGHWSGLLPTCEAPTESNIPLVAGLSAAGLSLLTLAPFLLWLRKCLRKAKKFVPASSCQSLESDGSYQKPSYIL
Chain of Retinoic acid receptor RXR-alpha (Homo sapiens) (P19793 whole entry, looked up, the tested form may be a part): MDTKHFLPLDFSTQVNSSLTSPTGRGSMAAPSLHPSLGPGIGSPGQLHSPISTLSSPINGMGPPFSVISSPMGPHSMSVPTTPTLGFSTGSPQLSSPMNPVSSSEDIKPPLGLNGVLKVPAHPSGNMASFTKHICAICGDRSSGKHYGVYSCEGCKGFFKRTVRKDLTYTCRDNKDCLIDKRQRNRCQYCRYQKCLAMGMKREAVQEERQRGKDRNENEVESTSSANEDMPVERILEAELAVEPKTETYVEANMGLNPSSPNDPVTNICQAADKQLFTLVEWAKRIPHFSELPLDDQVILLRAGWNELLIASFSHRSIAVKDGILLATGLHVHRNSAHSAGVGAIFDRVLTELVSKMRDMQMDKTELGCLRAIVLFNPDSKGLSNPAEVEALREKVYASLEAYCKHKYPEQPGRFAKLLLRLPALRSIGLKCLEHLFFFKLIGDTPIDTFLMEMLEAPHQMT
Chain of human Vitamin D Receptor (VDR), VDR (gene 7421) (P11473 whole entry, looked up, the tested form may be a part): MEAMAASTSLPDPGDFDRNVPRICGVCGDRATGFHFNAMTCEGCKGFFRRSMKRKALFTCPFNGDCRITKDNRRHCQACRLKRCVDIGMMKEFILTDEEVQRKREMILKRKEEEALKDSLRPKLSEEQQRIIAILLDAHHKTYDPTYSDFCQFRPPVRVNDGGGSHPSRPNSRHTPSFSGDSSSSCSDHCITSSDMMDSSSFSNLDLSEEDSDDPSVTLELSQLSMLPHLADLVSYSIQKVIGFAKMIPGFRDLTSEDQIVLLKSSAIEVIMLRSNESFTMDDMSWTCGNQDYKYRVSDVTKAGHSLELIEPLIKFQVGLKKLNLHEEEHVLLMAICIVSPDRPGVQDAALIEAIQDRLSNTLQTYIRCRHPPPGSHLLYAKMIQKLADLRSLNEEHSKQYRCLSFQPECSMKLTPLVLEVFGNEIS
Chain of human Retinoid X Receptor beta (RXRb), RXRB (gene 6257) (P28702 whole entry, looked up, the tested form may be a part): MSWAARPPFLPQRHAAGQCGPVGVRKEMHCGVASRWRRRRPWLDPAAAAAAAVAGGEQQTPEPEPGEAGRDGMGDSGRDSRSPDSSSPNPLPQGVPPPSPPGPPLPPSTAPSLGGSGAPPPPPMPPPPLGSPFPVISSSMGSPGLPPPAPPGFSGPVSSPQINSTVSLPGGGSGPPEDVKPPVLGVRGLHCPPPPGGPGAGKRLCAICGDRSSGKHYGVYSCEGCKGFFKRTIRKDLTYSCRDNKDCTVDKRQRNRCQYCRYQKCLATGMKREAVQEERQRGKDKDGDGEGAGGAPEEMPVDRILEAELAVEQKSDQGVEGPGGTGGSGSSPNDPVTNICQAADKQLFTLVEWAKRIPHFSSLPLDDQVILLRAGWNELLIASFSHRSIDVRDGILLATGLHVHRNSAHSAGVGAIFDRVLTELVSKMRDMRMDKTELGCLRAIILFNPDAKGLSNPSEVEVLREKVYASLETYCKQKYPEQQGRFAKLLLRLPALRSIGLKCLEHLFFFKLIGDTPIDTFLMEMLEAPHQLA
Chain of human RAR-related Orphan Receptor gamma (RORg), RORC (gene 6097) (P51449 whole entry, looked up, the tested form may be a part): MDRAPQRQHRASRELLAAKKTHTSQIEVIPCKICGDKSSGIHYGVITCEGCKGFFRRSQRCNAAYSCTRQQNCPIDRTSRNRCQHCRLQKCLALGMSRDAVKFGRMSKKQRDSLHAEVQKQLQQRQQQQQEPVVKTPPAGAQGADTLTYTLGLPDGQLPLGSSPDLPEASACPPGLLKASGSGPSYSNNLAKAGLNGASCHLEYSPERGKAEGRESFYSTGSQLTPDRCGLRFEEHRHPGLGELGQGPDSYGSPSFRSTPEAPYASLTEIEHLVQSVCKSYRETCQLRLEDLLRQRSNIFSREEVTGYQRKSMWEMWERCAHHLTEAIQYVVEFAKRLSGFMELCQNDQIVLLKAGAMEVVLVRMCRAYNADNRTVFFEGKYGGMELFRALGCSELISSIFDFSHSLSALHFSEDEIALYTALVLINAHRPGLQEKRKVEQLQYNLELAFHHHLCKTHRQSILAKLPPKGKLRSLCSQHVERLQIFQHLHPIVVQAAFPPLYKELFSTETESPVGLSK
Chain of human Thyroid Receptor alpha (THRa1), THRA (gene 7067) (P10827 whole entry, looked up, the tested form may be a part): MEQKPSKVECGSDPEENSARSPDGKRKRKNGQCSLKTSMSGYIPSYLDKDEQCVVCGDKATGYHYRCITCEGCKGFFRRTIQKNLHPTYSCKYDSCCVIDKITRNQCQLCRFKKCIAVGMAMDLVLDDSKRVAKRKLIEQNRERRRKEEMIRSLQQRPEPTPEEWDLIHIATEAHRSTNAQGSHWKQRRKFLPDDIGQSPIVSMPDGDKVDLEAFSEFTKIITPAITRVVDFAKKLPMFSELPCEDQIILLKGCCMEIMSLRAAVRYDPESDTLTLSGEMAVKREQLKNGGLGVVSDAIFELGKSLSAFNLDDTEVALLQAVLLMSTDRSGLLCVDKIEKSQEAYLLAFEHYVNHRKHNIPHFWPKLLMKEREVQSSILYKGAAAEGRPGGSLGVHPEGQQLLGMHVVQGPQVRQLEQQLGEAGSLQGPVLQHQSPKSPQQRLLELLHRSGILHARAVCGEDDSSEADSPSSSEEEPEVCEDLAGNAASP

S=C1NCCN1
active: [13] 39 µM
not listed: [19] | [20]
inactive: all other assays above

Nc1c(Cl)cc([N+](=O)[O-])cc1Cl
active: [7] 28.8 µM
not listed: [3] | [6]
inactive: all other assays above

COP(=O)(OC)C(O)C(Cl)(Cl)Cl (stereo unspecified)
active: [13] 9.8 µM
inactive: all other assays above

COP(=O)(OC)SCn1c(=O)oc2cc(Cl)cnc21
active: [3] 20 µM | [7] 25.1 µM | [8] 11.3 µM | [11] 20 µM | [13] 39 µM | [14] 17.5 µM
inactive: all other assays above

C=C(C)[C@H]1Cc2c(ccc3c2O[C@@H]2COc4cc(OC)c(OC)cc4[C@@H]2C3=O)O1
inactive: [1] | [2] | [4] | [9] | [12] | [16] | [17]
active: [20] 0.24 µM | [5] 34.8 µM | [6] 29.3 µM | [7] 3.82 µM | [8] 20 µM | [11] 12.9 µM | [13] 0.468 µM | [14] 10.3 µM | [15] 3.9 µM | [18] 4.41 µM

Cc1nn(-c2cc(NS(C)(=O)=O)c(Cl)cc2Cl)c(=O)n1C(F)F
not listed: [2] | [3]
inactive: all other assays above
